From PubChem BioAssay
In the library only some 3.8% were active in any assay of this set; here they are far more common.
FAS TE block: FAS thioesterase domain inhibitors, primary screen, biochemical, fluorescence intensity, uHTS; recombinant FAS-TE, OMFH fluorogenic substrate, fluorescence endpoint; inhibition, % at 15 µM; actives 0.67% (n = 360,000); AID 602261, 2012;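 active means compounds whose normalised, plate-corrected inhibition of enzyme fluorescence in the single-dose primary screen is 50% or more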
aDG glyco up: activators of alpha-DG glycosylation, primary screen, uHTS, Pro5-aDG cells, AlphaScreen | actives 0.22% (n = 360,000) | activation, % at 10 µM | AID 624168, 2012 | alpha-DG glycosylation AlphaScreen (IIH6); 0% Pro5, 100% B10-LARGE cell signal;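 active means activation of at least 8% versus controls, or a plate z-score of at least 8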;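 further: Pro5 are CHO cells carrying HIG-tagged alpha-DG that lacks glycosylation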
MPTP inh: mitochondrial permeability transition pore inhibitors, primary screen, biochemical, isolated mouse mitochondria, absorbance; actives 1.4% (n = 360,000); AID 602449, 2012; Ca2+ swelling absorbance, 30 min; inhibition, % at 10 µM;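 active means inhibition of 50% or more, scaled per plate between neutral and stimulator controls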
H9c2 protect: cardioprotection against H2O2-induced cell death, primary screen, uHTS, H9c2 cells, ATPLite luminescence; protection from H2O2 cell death, % at 20 µM; AID 588492, 2011; H9c2 cardiomyocytes, H2O2 injury protection, 2 h; actives 0.63% (n = 360,000);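 active means compounds giving at least 50% protection of heart cells from peroxide-induced death in the single-dose screen, raw or plate-pattern-corrected value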
SUMO Mot1 rescue: yeast Mot1-301 growth rescue at high temperature, primary screen, SUMOylation pathway inhibitor project, S. cerevisiae, ATP luminescence, 38.5C; S. cerevisiae Mot1-301 growth rescue; percent above DMSO median, 100 means doubled; growth rescue, % at 18.8 µM; actives 1% (n = 320,000);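 active means every valid replicate shows activation above 250% relative to neutral control wells; inactive means the rest, any valid replicate at or below 250%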
Yeast superoxide: reduction of superoxide in aged yeast, primary screen, HTS. S. cerevisiae aged cells, superoxide DHE fluorescence; active compounds read low. superoxide response (% of plate mean), % at 10 µM. actives 0.18% (n = 330,000). AID 2690, 2010;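 active means superoxide response under a set limit, about three screen SD below normal, cut at about 65% in these data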;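 further: yeast aged for seven days with compound at 30 °C before DHE staining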
MPTP counter: fluorescence retest of MPTP screen hits in isolated mitochondria, single concentration; shares compounds with MPTP inh; membrane potential, Rhodamine 123 fluorescence; inhibition, % at 10 µM; actives 78% (n = 5,000); in the data active means inhibition above about 22%
MPTP swell DR: mitochondrial permeability transition pore inhibitors, dose response, biochemical, absorbance, uHTS hits; shares compounds with MPTP inh; isolated mitochondria swelling; IC50, µM; actives 58% (n = 780); in the data active means IC50 below about 20 µM
MPTP cs DR: fluorescent counter-screen in isolated mitochondria, dose response, counter-screen for MPTP inhibitor project, biochemical, fluorescence, uHTS hits; isolated mitochondria counterscreen, fluorescence read-out; shares compounds with MPTP inh; AID 651564, 2012; IC50, µM; actives 49% (n = 780); in the data active means IC50 below about 80 µM
Hits are given with their value; – = inactive; · = not tested or not shown.

SMILES	FAS TE block	aDG glyco up	MPTP inh	H9c2 protect	SUMO Mot1 rescue	Yeast superoxide	MPTP counter	others
O=C(NC[C@@H]1CC[C@@H](Cc2ccc(-c3ccccc3)cc2)O1)Nc1ccc(Br)cc1	–	–	59.8	–	·	–	95.7
Cc1ccc(NC(CNS(=O)(=O)c2ccc(Cl)cc2)c2ccccc2)cc1 (stereo not given)	–	–	–	–	–	–	·
Cc1ccc(NS(=O)(=O)c2cccc(C(=O)NC3CCN(Cc4ccccc4)CC3)c2)cc1	–	–	–	–	·	·	·
O=C(NC1CCCCC1)c1cc(N2C(=O)CCC2=O)ccc1Cl	–	–	–	–	–	–	·
CC(C)(C)c1ccc(NC(=O)COc2ccc(-n3ccnc3)cc2)cc1	–	–	107.2	–	–	–	94.1
O=C(Nc1ccc2c(c1)OCO2)c1cc(-c2ccccc2Cl)on1	–	–	–	–	–	–	·
Cc1ccc([N+](=O)[O-])c(OCc2ncc(Cl)n2C)c1	–	–	–	–	–	–	·
O=C(NCC(F)(F)F)[C@H]1O[C@@H](n2ccc(=O)[nH]c2=O)[C@H](O)[C@@H]1O	–	–	–	–	·	·	·
COCC(=O)Oc1c(Sc2ccccc2[N+](=O)[O-])c(C)nn1C(C)(C)C	–	–	60	–	–	–	62
Cc1ccc2nc(NC(=O)CN(C)S(=O)(=O)c3ccc(Br)s3)sc2c1	–	–	–	–	–	–	·
CCc1nnc(NC(=O)c2nn(-c3ccccc3)nc2C)s1	–	–	–	–	–	–	·
COc1ccc(-[n+]2c(C)cc(/C=C3\Sc4ccccc4N3C)cc2C)cc1	–	–	95	–	–	–	97
O=S(=O)(Nc1cccnc1)c1ccc(C2CCCCC2)cc1	–	–	104	–	–	–	106
O=c1c2ccccc2nc2c3ccccc3c(NCCN3CCOCC3)nn12	·	·	·	·	–	–	·
CCc1ccc(/C(C)=N\Nc2ccc([N+](=O)[O-])cc2)cc1	–	–	58.3	–	–	–	50.7
CS(=O)(=O)N1CCC(Oc2ccccc2C(=O)N2CCN(CC3CC3)CC2)CC1	–	–	–	–	–	–	·
Cc1cc2oc(C(=O)Nc3ccc(S(=O)(=O)N4CCCC(C)C4)cc3)cc(=O)c2cc1Cl (stereo not given)	–	–	73.4	–	–	–	–	MPTP swell DR=–;MPTP cs DR=<2.5
O=C(c1cc(COc2cccc(C(F)(F)F)c2)on1)N1CCC(Oc2cccnc2)CC1	–	–	59.7	–	–	–	82.8
Cc1ccc(C(=O)Nc2nnc(S(=O)(=O)N3CCOCC3)s2)cc1	–	–	–	–	–	–	·
NCC/C=C1/c2ccccc2CSc2ccccc21	–	–	88	–	–	–	–	MPTP swell DR=6.8;MPTP cs DR=–
Cc1nn(CC(=O)N(C)C2(C#N)CCCCC2)c(C)c1[N+](=O)[O-]	–	–	–	–	–	–	·
Cc1cc(C)cc(NC(=O)C2CCN(S(=O)(=O)c3ccc4c(c3)NC(=O)C(C)S4)CC2)c1 (stereo not given)	–	–	–	–	–	–	·
CC(=NNC(=S)Nc1cccc(C)c1)c1ccccn1	–	–	52.0	–	·	·	61.9
NC(=O)c1cc(S(=O)(=O)N2CCc3ccccc3C2)cs1	–	–	–	–	–	–	·
C[C@@H]1CN([C@@H](C)CO)S(=O)(=O)c2ccc(Br)cc2O[C@H]1CN(C)Cc1ccc(-c2ccccc2)cc1	–	–	–	–	·	·	·
SMILES	FAS TE block	aDG glyco up	MPTP inh	H9c2 protect	SUMO Mot1 rescue	Yeast superoxide	MPTP counter	others
Cc1ccc(OCC(=O)c2cc(C)n(Cc3cccs3)c2C)c([N+](=O)[O-])n1	–	–	75.8	–	–	–	66.8
O=C(CN1C(=O)NC2(CCCC2)C1=O)OCc1ccc(F)cc1	–	–	–	–	–	–	·
Cc1ccc(CN2CCN(CC(=O)NCCCN3CCN(c4ccc(F)cc4)CC3)C2=O)cc1	–	–	56.1	–	–	–	–	MPTP swell DR=13.6;MPTP cs DR=17.8
CC1(C)CC(=O)C(=Cc2cn(CCC#N)nc2-c2ccc(Cl)cc2)C(=O)C1	–	–	77	–	–	–	59
CCOC(=O)c1csc(-c2csc(CCNC(=O)c3ccccc3)n2)n1	–	–	–	–	·	·	·
Cc1cc(F)ccc1-c1cc(C(=O)NCc2cc(C(F)(F)F)cc(C(F)(F)F)c2)[nH]n1	–	–	84.4	–	·	·	104.0
O=C(Nc1nnc(C(F)(F)F)s1)c1ccc(Br)s1	–	–	77.9	–	–	–	74.5
COc1cccc(N2CCN(c3ncnc4c3[nH]c3ccc(F)cc34)CC2C)c1 (stereo not given)	–	–	99.6	–	–	–	92.7
Clc1c(Cl)c(Cl)c2n[nH]nc2c1Cl	–	–	72	–	–	–	77
CCCCN1CC(C)(C)[C@H](CC(=O)Nc2ccccc2)C1=O	–	–	–	–	·	·	·
O=C(NCCCCCCOC1=NS(=O)(=O)c2ccccc21)C(=O)Nc1ccccc1	–	–	73.0	–	–	–	67.8
CC1=CC(C)(C)N=C(Nc2nc(C)c3cc(C)cc(C)c3n2)N1	–	–	95	–	–	–	101
O=c1/c(=C/c2ccc(O)c([N+](=O)[O-])c2)sc2nc3ccccc3n12	–	–	66	–	·	·	30
CCOc1ccc(NC(=O)c2cccc(S(=O)(=O)Nc3c(C)n(C)n(-c4ccccc4)c3=O)c2)cc1	–	–	–	–	·	·	·
Cc1ccc(C(C#N)c2ccc3c(C(F)(F)F)cc(C(F)(F)F)nc3n2)cc1 (stereo not given)	–	–	113.1	–	–	–	68.5
O=C(CSc1nncn1-c1ccccc1)NC1CCCc2ccccc21 (stereo not given)	–	–	–	–	–	–	·
O=C(NCCCCc1ccccc1)NC[C@@H]1CC[C@@H](Cc2ccc(-c3ccccc3)cc2)O1	–	–	–	–	·	–	·
COc1ccc(N/N=C/c2c(C(=O)O)ccc3ccccc23)cc1	–	–	82.3	–	–	–	51.7
CCOC(=O)C1(CC2CCCCO2)CCN(C(=O)Nc2ccc(C(=O)OC)cc2)CC1 (stereo not given)	–	–	56	–	–	–	61
COC(=O)C(NC(=O)c1cccnc1Cl)C(C)C (stereo not given)	–	–	–	–	–	–	·
